Source: PubChem (National Center for Advancing Translational Sciences (NCATS))
Sampled rows, rich in hits. Any-hit rate of the full collection: about 3.2%.
PLK1 PBD inh: PLK1 (human) polo-box domain binding inhibition | Potency, µM, inactives show max response, negative = inhibition, actives largely listed as inhibitors | AID 720504 | Plk1 PBD binding of FITC phosphopeptide, fluorescence polarization | 360,000 compounds, 2.8% hits; also: potency is read from the fitted curve at half-maximal effect; series mostly up to about 57 µM; nearly all actives have a fitted effect of over 65% in size
USP1 inh: blocks the human USP1/UAF1 deubiquitinase complex. O94782. recombinant USP1/UAF1, Ub-Rhodamine cleavage fluorescence. Potency, µM (titrated, usually from 57.1 µM), for inactives: top-dose activity change, negative = inhibition, actives largely listed as inhibitors. 390,000 compounds, 0.23% hits. AID 743255; also: potency is read from the fitted curve at half-maximal effect; nearly all actives have a fitted effect of over 60% in size
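USP1/UAF1 complex (1 nM) preincubated 15 min at room temperature with compound, then Ub-Rho substrate (150 nM final) added. Kinetic fluorescence at 480/540 nm over 6 reads at 60 s intervals; 50 mM HEPES pH 7.8, 0.5 mM EDTA, 0.1 mg/ml BSA, 1 mM TCEP, 0.01% Tween-20.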
FBPA coupling cs: coupling enzyme interference in Giardia aldolase counter-screen; coupling enzyme system counterscreen, AmpLite Red fluorescence; activity change, negative = inhibition, % at 58.2 µM, hits read low; 290,000 compounds, 0.67% hits; in the data active = activity change below about -30%
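Fluorescence at 525 nm excitation and 598 nm emission measured inhibition of the coupled detection system without aldolase. Compounds (at 57.5 uM final) were preincubated 10 min at room temperature with coupling enzyme reagent before a 20 min substrate/AmpLite Red step.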
USP2a block: USP2a (human) protease inhibition. USP2 core, Ub-CHOP2 coupled fluorogenic reporter, 485/531. Potency, µM (highest dose often 38.3 µM), for inactives: top-dose activity change, negative = inhibition, most hits filed as inhibitors. 330,000 compounds, 0.01% hits. AID 463254;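 also: potency is read from the fitted curve at half-maximal effect; plate controls were DMSO wells for no effect and full inhibition by NEM control for full effect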
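Deubiquitinase activity read as fluorescence (485/531 nm) after Ub-CHOP2 cleavage activates the enterokinase reporter on its substrate; USP2 core 10nM, Ub-CHOP2 and substrate 25nM each, 30min compound preincubation then 60min RT; data normalized to NEM, curves fitted.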
GALK inh: galactokinase (human) inhibition. P51570. Purified GALK, Kinase-Glo residual ATP luminescence. Potency, µM (series often up to 57.5 µM), inactives show at the highest dose activity change, negative = inhibition, usual class: inhibitors. 270,000 compounds, 0.007% hits. AID 1868; also: potency is read from the fitted curve at half-maximal effect
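Luminescence from leftover ATP (Ultra-Glo luciferase/luciferin) served as read-out after a 1 h room-temperature reaction of 5 nM GALK with 35 uM ATP and 100 uM galactose.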
VDR inhibitor: blocks the human vitamin D receptor; VDR-SRC2-3 peptide fluorescence polarization, 2 h; Potency, µM, for inactives: max response, negative = inhibition, actives largely listed as inhibitors; 400,000 compounds, 0.93% hits; also: potency is read from the fitted curve at half-maximal effect
Target sequence (P11473 whole entry, looked up): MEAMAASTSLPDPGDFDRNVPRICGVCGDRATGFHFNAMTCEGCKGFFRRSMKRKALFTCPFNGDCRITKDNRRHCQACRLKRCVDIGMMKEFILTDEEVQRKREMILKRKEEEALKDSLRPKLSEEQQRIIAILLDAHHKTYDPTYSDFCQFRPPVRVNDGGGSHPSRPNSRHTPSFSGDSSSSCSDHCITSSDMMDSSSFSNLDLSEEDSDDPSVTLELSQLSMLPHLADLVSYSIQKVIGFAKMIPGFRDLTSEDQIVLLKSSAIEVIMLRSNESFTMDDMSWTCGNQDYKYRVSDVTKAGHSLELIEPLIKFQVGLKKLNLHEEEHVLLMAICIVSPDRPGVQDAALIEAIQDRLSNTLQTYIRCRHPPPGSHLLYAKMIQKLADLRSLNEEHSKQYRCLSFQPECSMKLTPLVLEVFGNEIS
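VDR–SRC2-3 interaction, FP format. Cmpds 23 nl via pintool, brief spin, 2 h ambient incubation.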
* marks the source's active call; other numbers are inactive results; ? = inconclusive; . = no result given. Unless noted, calls follow the shape of the dose curve; as a rule, active = well fitted curve in the direction sought with a large enough effect; inconclusive = small, poorly fitted or top-dose-only effect, or another doubt; inactive = no such curve, though single readings can be large; an effect the other way counts as inactive or inconclusive. Unless noted, % is scaled to controls: 0 for no effect and ±100 for the full control effect.

SMILES | PLK1 PBD inh | USP1 inh | FBPA coupling cs | USP2a block | GALK inh | VDR inhibitor
Cc1ccc(/C=N/n2c(COc3ccccc3)n[nH]c2=S)cc1 | 21µM* | -20% | 6 | 0% | 8% | -4%
Nc1cnccc1C(=O)O | ? | ? | -51* | 4% | 2% | ?
O=C(NC(=S)Nc1cccc2c(O)cccc12)c1ccco1 | 24µM* | ? | -4 | 1% | 6% | -23%
Cc1ccc(Sc2ncnc3onc(C)c23)cc1 | 19µM* | -4% | 3 | 2% | 3% | -19%
O=C(O)C(c1ccccc1)N1C(=O)/C(=C\c2ccc(-c3ccc(Br)cc3)o2)SC1=S (centres undefined) | -9% | -4% | 2 | 3% | -20% | ?
C/C(N)=C(/C#N)C(=O)COC(=O)c1ccccc1Oc1ccccc1 | 27µM* | -19% | 2 | 0% | 0% | ?
CC(CC(F)(F)F)N1CCC(n2nccc2NC(=O)CCCc2ccccc2)CC1 (centres undefined) | 0% | -17% | 0 | 0% | 1% | 5%
CCOC(=O)c1nn(-c2ccccc2)c(=O)cc1OCC(=O)Nc1cc(C)ccc1C | -2% | -19% | . | 1% | . | -19%
O=C(N/C(=C/c1ccccc1)C(=O)N1CCCCC1)c1ccccc1 | -6% | -21% | . | 4% | -2% | -10%
Oc1ccc(/C=N/N=C(c2ccccc2)c2ccccc2)c(O)c1O | 12µM* | -12% | -17 | 4% | -2% | -27%
CN(C)S(=O)(=O)c1cccc(C(=O)Nc2cc(S(=O)(=O)N3CCOCC3)ccc2O)c1 | -16% | -25% | . | -2% | . | -5%
CC(=O)c1ccc2cccc3c2c1N=CN3C | -22% | ? | -43* | 6% | 0% | 8%
O=C(COC(=O)c1ccc(O)cc1)Nc1ccc(S(=O)(=O)N2CCOCC2)cc1 | 1% | -12% | . | 3% | . | 4%
Fc1cccc(F)c1C(Nc1nncs1)Nc1nncs1 | -19% | . | . | . | . | .
CCOC(=O)C1CCN(S(=O)(=O)c2ccc3c(c2)CCN3C(=O)C2CCC2)CC1 | 27µM* | -20% | . | 2% | 1% | ?
COC(=O)c1ccc(CSc2nc3ccccc3c(=O)n2CC(C)C)o1 | 2% | -20% | -3 | 1% | -3% | 3%
Cc1cc(-c2csc(N)n2)c(C)n1CCC(C)C | -15% | 3% | -7 | -11% | 6% | 56%
Nc1c(S(=O)(=O)O)cc(Nc2ccc(Cl)cc2)c2c1C(=O)c1ccccc1C2=O | . | . | -3 | . | . | 32µM*
CN(C)c1ccc(C(=O)c2ccc(N(C)C)c(N)c2)cc1N | 5% | -1% | -1 | 2% | 3% | -5%
Cc1ccn2cc(-c3cccc(NC(=O)C(C)C)c3)nc2c1 | 21µM* | -12% | -5 | 3% | -2% | -14%
CCCc1c(OCCCCc2nn[nH]n2)ccc(C(C)=O)c1O | -20% | -17% | 13 | 0% | -6% | 45µM*
CN(C1=C(N2CCOCC2)C(=O)c2ccccc2C1=O)c1ccccc1 | -13% | -25% | -40* | -1% | 2% | -2%
O=C(Nc1ccc(F)cc1)N1CCc2ccccc2C1 | 21µM* | -4% | -6 | 2% | 5% | -15%
Cc1ccsc1C(=O)NNC(=O)Nc1ccc(Cl)c(Cl)c1 | ? | -7% | -1 | 0% | 0% | -16%
CC1(C)CC(=O)C(C(c2ccc3c(c2)OCO3)C2C(=O)CC(C)(C)CC2=O)C(=O)C1 | 17µM* | . | . | . | . | .
SMILES | PLK1 PBD inh | USP1 inh | FBPA coupling cs | USP2a block | GALK inh | VDR inhibitor
Cc1ccc([C@@H]2CC=C(C(=O)O)[C@H](c3ccc(Br)cc3)N2S(=O)(=O)c2ccc(C)cc2)cc1 | ? | ? | . | -17% | . | -10%
COc1ccc(CN2CCN(CCCc3ccccc3)C(CCO)C2)c(OC)c1 (centres undefined) | -11% | -2% | 2 | 1% | 4% | 4%
COC(=O)C1=C(N)OC2=C(C(=O)CC(C)(C)C2)C1c1ccccc1OC (centres undefined) | -11% | -11% | 0 | -2% | -1% | 2%
O=C1O/C(=C/Br)CCC1c1cccc2ccccc12 (centres undefined) | . | . | . | . | . | 18µM*
COc1cccc(CNc2cccc3cccnc23)c1O | -10% | ? | -57* | -4% | -3% | 8%
COc1ccc(C(CNC(=O)CNC(=O)c2cccc(C)c2)N2CCOCC2)cc1 (centres undefined) | -1% | -6% | . | 1% | . | 0%
CS(=O)(=O)N(Cc1ccc(C(=O)NCc2ccco2)cc1)c1ccccc1 | -7% | -24% | 11 | 0% | -1% | 5%
COc1cc(CNC2CCCC2)cc(Cl)c1OCc1ccccc1F | -6% | -14% | 9 | 0% | 0% | 3%
Cc1ccccc1S(=O)(=O)Cc1ccc(C(=O)NCc2ccccc2)o1 | -14% | -17% | -1 | -2% | 2% | -19%
Cc1ccc(SCCCCN2CCNCC2)cc1 | 17µM* | -16% | -3 | -1% | 1% | -14%
CC1(C(=O)NS(=O)(=O)C2CC2)CCN(C(=O)c2ccccc2F)C1 (centres undefined) | -11% | . | . | . | . | .
O=C(NC1CCCCCC1)c1ccc(Br)o1 | -8% | 1% | 0 | 3% | 3% | 7%
O=C(/C=C/c1cccs1)c1ccc([N+](=O)[O-])cc1 | 5% | -21% | -1 | 1% | 0% | -18%
CCC(CC)C(=O)Nc1cccc(/C(C)=N/NC(=O)c2ccccc2Cl)c1 | 27µM* | -27% | 0 | 0% | 1% | 8%
O=C(/C=C/c1ccc(OC2CSC2)cc1)c1ccccc1 | 27µM* | -9% | 2 | 2% | -2% | ?
CCOc1ccccc1NC(=O)Cn1c(=O)n(Cc2ccc(C(=O)NCCCOC)cc2)c(=O)c2ccccc21 | . | -26% | . | . | . | -7%
CCCOc1ccc(CSc2ncn[nH]2)cc1 | 2.7µM* | -16% | 0 | -2% | -1% | ?
Cc1ccc(/C=C2\S/C(=N/S(=O)(=O)c3cccs3)NC2=O)cc1 | 19µM* | ? | 14 | 2% | -20% | -25%
COc1cc2c(cc1OC)-c1nc3ccccc3c(=O)n1C(C)(C)C2 | -7% | -14% | -1 | 6% | 3% | -4%
N=c1n(-c2ccccc2)c(O)cc(=O)n1-c1ccccc1 | -7% | 2% | -3 | 0% | 2% | -1%
CN1CCc2cc(O)c(O)cc2C(c2ccccc2)C1 (centres undefined) | -5% | 21% | . | 0% | . | -1%
